“And” between values parts separate entries of the source, which are not always exact repeats. Equal entries are not always repeated. Records with an inconclusive call do not appear. The source made the active and inactive calls. How the source made its calls, unless noted: active means hit-call score of the fitted dose curve at least 0.9, where 1 is the maximum; inactive means score below 0.9.
System: not listed separately
Assay: CCTE_Mundy_HCI_iCellGluta_NOG_NeuriteCount: CCTE's Neurite Outgrowth Assay in iCellGluta cells for Neurite Count, Mundy Lab (AID 2284342; active means hit-call score of the fitted dose curve at least 0.9, where 1 is the maximum;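 further: chemical exposure about 48 hours starting 2 hours after plating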)

| SMILES | AC50 | outcome |
| --- | --- | --- |
| Nc1ccn([C@@H]2O[C@H](CO)[C@@H](O)[C@@H]2O)c(=O)n1 | 959 nM (active) and 1.04 µM (active) | – |
| OC(O)(C(F)C(O)(O)C(F)(F)F)C(F)(F)F | – | inactive |
| FC(F)=C(F)C(F)(F)C(F)(F)C(F)(F)C(F)(F)C(F)(F)C(F)(F)F | – | inactive |
| C[C@]12C=CC(=O)C=C1CC[C@H]1[C@@H]3C[C@@H](O)[C@](O)(C(=O)CO)[C@@]3(C)C[C@H](O)[C@@]12F | 23.7 µM (active) | – |
| c1ccc2cc3ccccc3cc2c1 | – | inactive |
| FC(F)(F)C(F)(F)C(F)(F)C(F)(F)C(F)(F)C(F)(F)I | – | inactive |
| O=C(Cl)C(F)(F)C(F)(F)C(F)(F)C(=O)Cl | – | inactive |
| Cn1cc[nH]c1=S | – | inactive |

System: SERPINA7 (gene 6906)
Assay: CCTE_GLTED_hTBG: CCTE's human Thyroxine-binding Globulin (TBG) Inhibition Assay, Great Lakes Toxicology and Ecology Division (GLTED) Lab (AID 2284343; active means hit-call score of the fitted dose curve at least 0.9, where 1 is the maximum;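 further: active chemicals lower fluorescence versus DMSO baseline by displacing probe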)
How it was run: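 Cell-free displacement of the fluorescent probe ANSA from human thyroxine-binding globulin after 2 h exposure. Read-out at ex 380/em 475 nm; DMSO baseline.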

| SMILES | AC50 | outcome |
| --- | --- | --- |
| C=CCc1cc(S(=O)(=O)c2ccc(O)c(CC=C)c2)ccc1O | 1.47 µM (active) | – |
| CCc1ccc(O)c(C(C)(C)C)c1 | 35.3 µM (active) | – |
| O=C(NO)C1(NS(=O)(=O)c2ccc(Oc3ccc(F)cc3)cc2)CCOCC1 | – | inactive |
| CC(C)C(=O)Nc1ccc([N+](=O)[O-])c(C(F)(F)F)c1 | – | inactive |
| CCCCCCCCCCCCCCCCOS(=O)(=O)O | 2.91 µM (active) | – |
| NC(=O)N1c2ccccc2C=Cc2ccccc21 | 30.5 µM (active) | – |
| CCN(CC)C(=S)SSC(=S)N(CC)CC | 11.7 µM (active) | – |

System: SRY-box transcription factor 2 (SOX2) Protein Expression, Deisenroth Lab, SOX2 (gene 6657)
Assay: CCTE_Deisenroth_DEVTOX-GLR_legacy_Sox2: (Legacy) CCTE's DevTox GLR-Endo Assay Evaluation of SRY-box transcription factor 2 (SOX2) Protein Expression, Deisenroth Lab (AID 2284346)
How it was run: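 Two exposures, 24 h apart, during 48 h defined-media differentiation of seeded RUES2-GLR cells; nuclei-stained cells imaged. Sox2 positivity called at 5x BMAD above endoderm control median, DMSO median subtracted.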

| SMILES | AC50 | outcome |
| --- | --- | --- |
| Nc1ccn([C@@H]2O[C@H](CO)[C@@H](O)[C@@H]2O)c(=O)n1 | 0.937 µM (active) | – |
| CCCC(CCC)C(=O)O | – | inactive |
| NC(=O)N1c2ccccc2C=Cc2ccccc21 | – | inactive |
| NNC(=O)c1ccncc1 | – | inactive |

System: not listed separately
Assay: Tanguay_ZF_120hpf_CRAN: Oregon State University Tanguay Lab 120 Hour Post-fertilization zebrafish Assay for Craniofacial Malformation (AID 2284397)
How it was run: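 Scoring of craniofacial malformation as a binary endpoint was done at 120 hpf by brightfield microscopy and was not done in dead embryos. Exposure was static, starting at 6 hpf, in dechorionated wild-type embryos held singly at 28C with 0.64% DMSO final.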

| SMILES | AC50 | outcome |
| --- | --- | --- |
| OC(O)(C(F)C(O)(O)C(F)(F)F)C(F)(F)F | 42.2 µM (active) | – |
| O=S(=O)(O)CCC(F)(F)C(F)(F)C(F)(F)C(F)(F)C(F)(F)C(F)(F)F | – | inactive |
| NCC(F)(F)C(F)(F)C(F)(F)C(F)(F)F | – | inactive |
| FC(F)=C(F)C(F)(F)C(F)(F)C(F)(F)C(F)(F)C(F)(F)C(F)(F)F | – | inactive |
| OCCC(F)(F)C(F)(F)C(F)(F)C(F)(F)F | – | inactive |
| FC(F)(F)COC(OCC(F)(F)F)OCC(F)(F)F | – | inactive |
| C[Si](C)(C)C(F)(F)C(F)(F)C(F)(F)F | – | inactive |
| FC(F)(F)C(F)(F)C(F)(F)C(F)(F)C(F)(F)C(F)(F)I | – | inactive |
| FC(F)C(F)(F)COCC1CO1 (centres undefined) | – | inactive |
| O=C(Cl)C(F)(F)C(F)(F)C(F)(F)C(=O)Cl | – | inactive |

System: not listed separately
Assay: Tanguay_ZF_120hpf_AXIS: Oregon State University Tanguay Lab 120 Hour Post-fertilization zebrafish Assay for Axial Malformation (AID 2284398)
How it was run: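 Scoring was binary (present or absent) for body-axis defects, judged by brightfield imaging at 120 hpf in surviving larvae. Exposure was static at 28C from 6 hpf in chorion-free 5D wild-type embryos, with 0.64% DMSO vehicle.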

| SMILES | outcome |
| --- | --- |
| OC(O)(C(F)C(O)(O)C(F)(F)F)C(F)(F)F | inactive |
| O=S(=O)(O)CCC(F)(F)C(F)(F)C(F)(F)C(F)(F)C(F)(F)C(F)(F)F | inactive |
| NCC(F)(F)C(F)(F)C(F)(F)C(F)(F)F | inactive |
| FC(F)=C(F)C(F)(F)C(F)(F)C(F)(F)C(F)(F)C(F)(F)C(F)(F)F | inactive |
| OCCC(F)(F)C(F)(F)C(F)(F)C(F)(F)F | inactive |
| FC(F)(F)COC(OCC(F)(F)F)OCC(F)(F)F | inactive |
| C[Si](C)(C)C(F)(F)C(F)(F)C(F)(F)F | inactive |
| FC(F)(F)C(F)(F)C(F)(F)C(F)(F)C(F)(F)C(F)(F)I | inactive |
| FC(F)C(F)(F)COCC1CO1 (centres undefined) | inactive |
| O=C(Cl)C(F)(F)C(F)(F)C(F)(F)C(=O)Cl | inactive |

Source: PubChem BioAssay (EPA / NIEHS)
